From PubChem BioAssay
In the library only some 3% were active in any assay of this set; here they are far more common.
KCNH2 3.1 inh: qHTS for Inhibitors of KCHN2 3.1: Mutant qHTS | Potassium voltage-gated channel subfamily H member 2, brain isoform KCNH2 3.1 (human) | U2OS KCNH2 3.1, thallium flux FluxOr; hits give low values | activity change, % (tested at about 1.8 µM) | 0.95% of 340,000 active;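 active = maximum activity change below -70%; inconclusive = maximum activity change from -70% to -50%; inactive = maximum activity change above -50%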;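 note: thallium influx rate constant from kinetic fluorescence after stimulation buffer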
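Normalized rate constant (relative to positive and negative DMSO controls) derived from a 2 min kinetic fluorescence read after stimulation; U2OS cells expressing the 3.1 isoform via virus at 1.77 x 10^8 /mL.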
LDHA block: qHTS assay for inhibitors of human lactate dehydrogenase; purified LDHA, NADH/diaphorase-resazurin fluorescence; hits give low values; activity change, % (values are at about 110 or 230 µM); 0.15% of 480,000 active; AID 1347041, 2019; in the data active = activity change below about -30%; inconclusive = mostly about -25% to -30%
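Enzyme activity of human lactate dehydrogenase 5 (2 nM; 0.06 mM NADH, 0.2 mM pyruvate, 5 min, RT) is measured via a resazurin/diaphorase fluorescence readout of residual NADH.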
Chronic BCR inh: qHTS Assay to Find Inhibitors of Chronic Active B-Cell Receptor Signaling; ABC-DLBCL IkBa-CBG/CBR reporter, luminescence ratio, 4 h; Potency, µM (doses to about 46.1 µM), actives largely listed as inhibitors; 0.05% of 340,000 active; AID 493014, 2011; active = well fitted inhibition curve with a large enough effect in the signal ratio, with a control signal flat, not every such curve was filed as active; inconclusive = small, poorly fitted or top-dose-only effect, or effect the other way, or a change in a side signal; the % refers to the signal ratio
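Doxycycline induced both beetle luciferases in TMD8 lymphoma cells; IKK-driven degradation limits the IkappaBalpha-fused green signal, while red luminescence normalises for cell number and nonspecific effects. Compounds tested up to 46 uM, 4 hrs.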
ClpP mod: qHTS Assay for Activators of ClpP; ATP-dependent Clp protease proteolytic subunit (Bacillus subtilis (strain 168)), P80244; purified B. subtilis ClpP, FRET peptide cleavage, 20 min; Potency, µM (doses to about 57.5 µM); 1.9% of 340,000 active; AID 651965, 2013; active = well fitted falling curve with a large enough effect; inconclusive = small, poorly fitted or top-dose-only effect; inactive = no such curve, though single readings can be large or run the other way; note: the source files actives as falling curves though it sought activators and does not explain the sign; nearly all actives have a fitted effect of over 65% in size
Target sequence (P80244 whole entry, looked up): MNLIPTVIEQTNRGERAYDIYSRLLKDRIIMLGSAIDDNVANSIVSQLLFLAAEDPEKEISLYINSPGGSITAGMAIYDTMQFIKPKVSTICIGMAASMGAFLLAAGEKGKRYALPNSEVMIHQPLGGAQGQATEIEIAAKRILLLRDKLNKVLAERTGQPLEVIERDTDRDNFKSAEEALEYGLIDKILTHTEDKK
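FRET quenching reversal measured ClpP activation: 10 microg/mL B. subtilis ClpP at pH 8 with the FRET-FV decapeptide, read at 430 nm after 320 nm excitation. The 20-min minus 0-min signal was scaled between DMSO/no-enzyme wells and ADEP (5.8 microM final).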
12-LOX inh: Primary qHTS assay for inhibitors of human arachidonate 12S-lipoxygenase (ALOX12): Round 2; Polyunsaturated fatty acid lipoxygenase ALOX12 (Homo sapiens), P18054; purified 12hLO, xylenol orange hydroperoxide absorbance; Potency, µM (titrated, usually from 108 µM), actives largely listed as inhibitors; 1.1% of 580,000 active; AID 1671190, 2021; active = well fitted inhibition curve with a large enough effect; inconclusive = small, poorly fitted or top-dose-only effect, or another doubt; inactive = no such curve, though single readings can be large or run the other way
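Hydroperoxide product was detected by ferrous iron/xylenol orange as the 573 to 405 nm absorbance ratio. Arachidonic acid at 40 uM (final) was turned over for 30 min at room temperature by 150 nM human 12hLO, pH 7.0 Hepes buffer, after 15 min compound preincubation.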
hERG WT inh: qHTS for Inhibitors of KCHN2 3.1: Wildtype qHTS | Voltage-gated inwardly rectifying potassium channel KCNH2 (Homo sapiens), Q12809 | U2OS, BacMam KCNH2, thallium flux FluxOr; hits give low values | activity change, % at 1.84 µM | 0.37% of 340,000 active | AID 720551, 2013;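 active = maximum activity change below -70%; inconclusive = maximum activity change between -70% and -50%; inactive = maximum activity change above -50%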
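U2OS cells were transduced with wild-type KCNH2 virus (2.03 x 10^8 / mL) for 4 h at room temperature, then cultured overnight at 37 C. Thallium flux was read with FluxOr dye. Rate constants were normalized to DMSO controls.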
Numbers stand for hits; . = inactive; ? = inconclusive; / = no result given.

SMILES	KCNH2 3.1 inh	LDHA block	Chronic BCR inh	ClpP mod	12-LOX inh	hERG WT inh
Cc1nc(N2CCN(c3ccccn3)CC2)c2c(C)c(C(=O)N3CCN(c4ccccc4F)CC3)sc2n1	.	.	.	/	.	.
CC(C)c1ccc(NC(=O)c2cn(C3CCCCC3)c(=O)c3c2c2ccccc2n3C)cc1	/	.	/	25µM	.	/
CC(=O)Nc1ccc(S(=O)(=O)N2CCN(C(C)CCc3ccccc3)CC2)cc1 (centres undefined)	.	.	.	.	5.6µM	.
CNc1ccccc1C(=O)OC(C)C(=O)Nc1ccc(S(=O)(=O)N2CCCC2)cc1 (centres undefined)	.	.	?	28µM	.	.
COc1cc2c(cc1NS(=O)(=O)N1CCCC1)oc1ccccc12	.	.	?	25µM	.	.
COc1ccc(NC(=O)c2nn(C(C)C)c(=O)c3ccccc23)cc1	/	.	/	/	?	/
COc1ccc(S(=O)(=O)N2CCCCC2)cc1NC(=S)Nc1cccc(Cl)c1C	.	.	.	.	39.8µM	.
CC(=O)C1=C(O)C(=O)N(c2ccccn2)C1c1ccccc1[N+](=O)[O-] (centres undefined)	.	.	.	/	14.1µM	.
Cc1c(NC(=O)COC(=O)c2cc(-c3ccc(-c4ccccc4)cc3)nc3ccccc23)c(=O)n(-c2ccccc2)n1C	.	.	?	10µM	.	.
O=C(CCSCc1ccccc1)Nc1ccc2c(c1)OCCO2	.	.	?	.	.	/
Cc1ccc(SCC(=O)NC(=O)NCc2ccccc2)c(C)c1	.	.	.	35.5µM	.	.
COc1nc(C)nc2c1sc1nc3c(cc12)COC(C)(C)C3	.	.	.	28.2µM	.	.
Cc1cccc(NC(=S)NCC2(C)CCCC3(C)c4ccc(C(C)C)cc4CCC23)c1 (centres undefined)	/	.	/	/	15.8µM	/
O=C(NN=C1CCC(c2ccccc2)CC1)c1ccccc1-n1cccc1 (centres undefined)	.	.	.	32µM	.	.
CCOC(=O)N1CCN(C(=O)COC(=O)c2ccccc2NCCO)CC1	.	.	.	7.9µM	.	.
Cc1cc2oc(C(=O)NCC(c3cccs3)N(C)C)cc(=O)c2cc1Cl (centres undefined)	/	.	/	/	?	/
Cc1nc(N2CCN(c3ccccn3)CC2)c2c(C)c(C(=O)Nc3ccc(Br)cc3C)sc2n1	-99	.	.	.	.	.
Fc1cc(Br)ccc1OCc1coc(-c2ccccc2)n1	/	.	/	/	?	/
Cc1nc2cccnc2n1CC1CCCN(S(=O)(=O)c2cc(F)cc(F)c2)C1 (centres undefined)	/	/	/	/	.	/
CC(C)c1ccc(NC(=O)C2CCCN2S(=O)(=O)c2cccc3nsnc23)cc1 (centres undefined)	/	.	/	/	?	/
N#Cc1ccc(CSc2ccccc2C(=O)Nc2ccc3c(c2)OCO3)cc1	/	.	/	/	28.2µM	/
O=C(Nc1sc2ccccc2c(=O)c1-c1ccc2c(c1)OCO2)c1ccc(F)cc1	/	.	/	/	.	/
COc1ccc2c(c1)C=C(CN1CCN(Cc3ccccc3C)C(CCO)C1)CO2 (centres undefined)	.	.	.	/	.	.
O=C1CCCC(O)=C1N=Nc1c(Cl)cc(Cl)cc1Cl	.	.	?	.	.	.
Cc1ccc(C(C)NC(=O)c2ccc3c(c2)OCCO3)c(C)c1 (centres undefined)	/	.	/	/	.	/
Cc1ccccc1NC(=S)NCCC(c1ccccc1)c1ccccc1	.	.	.	12.6µM	31.6µM	.
C[N+](C)(C)CCCC#CC#CCCC[N+](C)(C)C	/	.	/	/	39.8µM	/
Cc1c(C(N)=O)sc(NC(=O)C2CCCO2)c1C(=O)OC(C)C (centres undefined)	/	.	/	/	.	/
